Screening data as filed in PubChem.
GLS inh – inhibitors of human glutaminase (GLS). GLS enzymatic activity, qHTS titration. 410,000 tested, 0.21% active. AID 624170. O94925. Potency, µM (titrated, usually from 45.5 µM), without a hit: at the highest dose activity change, negative = inhibition, usual class: inhibitors; also: % is scaled to controls: 0 for no effect and ±100 for the full control effect
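Assay buffer: 45 mM KH2PO4 pH 8.2, 0.02% Tween-20. hKGA acts on L-glutamine (1 mM solution added); product glutamate is reported by an oxidase/peroxidase Amplex Red coupling, with fluorescence taken at baseline and 30 min.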
APE1 inh-1 – inhibitors of human APE1 endonuclease | Potency, µM (doses to about 65.8 µM), for the others: at the highest dose activity change, negative = inhibition, hits mostly inhibitors | P27695 | AID 2517 | recombinant APE1, TAMRA/BHQ-2 abasic DNA cleavage fluorescence | 350,000 tested, 0.35% active;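 also: plate controls were vehicle for no effect and reference inhibitor for full effect; nearly all actives have a fitted effect of over 55% in size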
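Activity was derived from the fluorescence gain between first and third kinetic reads (60 s intervals, ex 525/em 598 nm) after 50 nM THF-abasic TAMRA/BHQ-2 duplex was added to 0.75 nM APE1 preincubated 15 min with compound.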
POLI inh – DNA polymerase iota (human) inhibition | 390,000 tested, 1% active | Potency, µM (highest dose often 115 µM), for inactives: at the top dose activity, negative = inhibition, usual class: inhibitors | Q9UNA4 | Pol iota fluorescent replication assay, 10 min | AID 588590
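Fluorescent replication assay read twice, at 0 min and 10 min after adding 50 nM (final) substrate. Enzyme (10 nM) and compounds were first incubated 15 min at room temperature; enzyme-free buffer wells were negative controls.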
POLB inh – inhibitors of human DNA polymerase beta | P06746 | Pol beta primer extension/strand displacement, fluorescence kinetic | 340,000 tested, 1.3% active | Potency, µM (doses to about 114 µM), for inactives: at the highest dose activity change, negative = inhibition, usual class: inhibitors; also: % is scaled to controls: 0 for no effect and ±100 for the full control effect
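Human Pol beta at 10 nM; strand-displacement substrate 50 nM final. Compound exposure 15 min at room temperature before start, reaction 10 min at room temperature.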
Pol kappa inh-1 – DNA polymerase kappa (human) inhibition; Q9UBT6; purified Pol kappa, fluorescent DNA synthesis assay, 10 min; Potency, µM (doses to about 107 µM), inactives show top-dose activity, negative = inhibition, usual class: inhibitors; 400,000 tested, 0.53% active; also: % is scaled to controls: 0 for no effect and ±100 for the full control effect
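Pol kappa 10 nM + cpd, 15 min RT; start w/ substrate 50 nM final; fluorescence kinetic read, 0 and 10 min. Neg ctrl: buffer, no enzyme.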
Pol eta inh-1 – inhibitors of human DNA polymerase eta; AID 588591; recombinant Pol eta, fluorescent DNA replication assay; 390,000 tested, 1.2% active; Potency, µM (titrated, usually from 114 µM), inactives show at the top dose activity change, negative = inhibition, actives largely listed as inhibitors; Q9Y253; also: % is scaled to controls: 0 for no effect and ±100 for the full control effect
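Fluorescent replication assay: 50 nM final substrate added after a 15 min room-temperature compound preincubation with 10 nM enzyme. Signal taken at 0 min and again at 10 min.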
APE1 dye cs – DNA dye displacement counter-screen activity; DNA fluorescent dye displacement counterscreen, fluorescence; Potency, µM (top dose mostly 28.5 µM), without a hit: at the top dose activity change, negative = inhibition, actives largely listed as inhibitors; shares compounds with APE1 inh-1; 480 tested, 7% active; AID 2564;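 also: loss of thiazole orange fluorescence as the dye is displaced from duplex DNA; 0% = ThO with dsDNA and no compound and -100% = ThO without dsDNA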
EndoIV counter – counter-screen for APE1 inhibitors: inhibitors of E. coli endonuclease IV. shares compounds with APE1 inh-1. E. coli Endo IV, fluorogenic AP-site DNA cleavage. AID 2565. 560 tested, 4% active. Potency, µM (series often up to 27.1 µM), for the others: at the top dose activity change, negative = inhibition, hits mostly inhibitors;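 also: plate controls were uninhibited enzyme wells for no effect and no enzyme buffer wells for full effect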
APE1 inh-2 – APE1 (human) endonuclease inhibition, confirmation. shares compounds with APE1 inh-1. purified APE1, fluorogenic abasic-site DNA cleavage. Potency, µM (doses to about 57.1 µM), without a hit: top-dose activity change, negative = inhibition, most hits filed as inhibitors. 750 tested, 44% active. AID 2572; also: % is scaled to controls: 0 for no effect and ±100 for the full control effect; nearly all actives have a fitted effect of over 30% in size
APE1 FP inh – displaces DNA from human APE1 in FP assay | APE1 binding to TAMRA-labelled double-stranded DNA, fluorescence polarization displacement | Potency, µM (titrated, usually from 28.5 µM), without a hit: top-dose activity, negative = inhibition, most hits filed as inhibitors | shares compounds with APE1 inh-1 | 480 tested, 7% active; also: % is scaled to controls: 0 for no effect and ±100 for the full control effect
PGK validate – validation of Trypanosoma brucei phosphoglycerate kinase inhibitors; TbPGK coupled GAPDH assay, Kinase-Glo luminescence; Potency, µM (series often up to 57.5 µM), inactives show top-dose activity change, negative = inhibition, usual class: inhibitors; 500 tested, 79% active; shares compounds with Pol kappa inh-1; also: % is scaled to controls: 0 for no effect and ±100 for the full control effect; nearly all actives have a fitted effect of over 65% in size
Pol iota confirm – Human Pol iota inhibitor confirmatory assay. shares compounds with Pol kappa inh-1. 1,500 tested, 77% active. Potency, µM, actives largely listed as inhibitors. Pol iota primer extension, TAMRA/BHQ fluorescence
Pol kappa inh-2 – Pol kappa (human) inhibition, cherry-pick confirmation. AID 720501. purified Pol-kappa, fluorescent strand-displacement substrate. shares compounds with Pol eta inh-1. Potency, µM, most hits filed as inhibitors. 920 tested, 76% active
Pol eta inh-2 – confirmation of human DNA polymerase eta inhibitors; Potency, µM, most hits filed as inhibitors; 2,600 tested, 64% active; AID 720502; shares compounds with Pol eta inh-1; Pol eta primer extension, TAMRA/BHQ fluorescence, 10 min
* marks the source's active call; other numbers are inactive results; i = inactive; ? = inconclusive; . = no result shown; [ ] = dose if it differs, or a comment. Rows were chosen to be rich in hits. Some 2.4% of all compounds tested hit in one or more screens of this group. Calls follow the shape of the dose curve; as a rule, active = well fitted curve in the direction sought with a large enough effect; inconclusive = small, poorly fitted or top-dose-only effect, or another doubt; inactive = no such curve, though single readings can be large; an effect the other way counts as inactive or inconclusive. Potency is read from the fitted curve at half-maximal effect.

SMILES | GLS inh | APE1 inh-1 | POLI inh | POLB inh | Pol kappa inh-1 | Pol eta inh-1 | APE1 dye cs | EndoIV counter | APE1 inh-2 | APE1 FP inh | PGK validate | Pol iota confirm | Pol kappa inh-2 | Pol eta inh-2
N#Cc1cc2nc(O)c(O)nc2cc1[N+](=O)[O-] | 3% | ? | ? | ? | 5%[60.1 µM] | ? | . | -10%[57.1 µM] | -82% | . | . | . | . | .
O=C(N/N=C/c1c[nH]c2ccccc12)c1ccncc1 | 2% | 7% | 114% | -11% | -7% | -19% | . | . | . | . | . | . | . | .
CCCCC[C@H](O)/C=C/[C@@H]1[C@@H](C/C=C\CCCC(=O)OC)[C@@H](O)C[C@H]1O | ? | 7% | 1.3µM* | 24% | -10% | ? | . | . | -14% | . | 4% | . | . | .
CCN(CC)Cc1c(O)c(Cl)cc2c(C)cc(=O)oc12 | -14% | 13µM* | ? | 10µM* | 89µM* | 20µM* | 8% | -8% | 28µM* | -44% | . | . | . | ?
O=c1ccc2[n+]([O-])c3ccc(O)cc3oc-2c1 | ? | 25µM* | 25µM* | 63µM* | ? | i | 14% | ? | 13µM* | 0.018µM* | . | . | 24* | .
Cn1c(N)c(C(=O)COC(=O)c2cc(C(F)(F)F)nc3ccccc23)c(=O)n(Cc2ccccc2)c1=O | 0% | ? | 33% | -26% | -11% | -10% | . | . | . | . | . | . | . | .
Cc1ccc(CNC(=O)CCS(=O)(=O)c2ccc(Br)cc2)cc1 | 11µM* | ? | 16µM* | 7.9µM* | 22µM* | 10µM* | . | . | ? | . | 6.5µM* | 38* | . | 27*
CCC1=NN2C(=N)/C(=C\c3ccc(OCc4cc(=O)n5nc(CC)sc5n4)c(OC)c3)C(=O)N=C2S1 | 11µM* | ? | ? | 4.5µM* | 32µM* | 8.9µM* | . | . | 32µM* | . | . | 19* | . | 17*
